Data published in PubChem BioAssay AID624330 (Southern Research Specialized Biocontainment Screening …, 2012).
Out of some 340,000 compounds screened, about 2,100 (0.62%) were called active.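 How the source made its calls: active means first-screen hits whose inhibition reached a set limit at any dose in the follow-up dose series; inconclusive means inhibition above the set first-screen limit but never retested; inactive means the rest.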 The list is a sample of the results. Entries with a potency or affinity are not part of this list.

These compounds were tested against Rac GTPase-activating protein 1 (Homo sapiens) (UniProt Q9H0H5) (assay: MgcRacGAP GTPase-activating activity inhibitors, confirmation, biochemical, ADP Hunter fluorescence, primary and confirmatory (AID 624330;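 further: fluorescence reports GDP produced by GAP-driven GTP hydrolysis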)). Settings: MgcRacGAP-stimulated Rac1 GTP hydrolysis, at 30 µM, active compounds read high, GST-tagged Rac1 F28L mutant substrate.
Sequence of Rac GTPase-activating protein 1 (Homo sapiens) (Q9H0H5 whole entry, looked up): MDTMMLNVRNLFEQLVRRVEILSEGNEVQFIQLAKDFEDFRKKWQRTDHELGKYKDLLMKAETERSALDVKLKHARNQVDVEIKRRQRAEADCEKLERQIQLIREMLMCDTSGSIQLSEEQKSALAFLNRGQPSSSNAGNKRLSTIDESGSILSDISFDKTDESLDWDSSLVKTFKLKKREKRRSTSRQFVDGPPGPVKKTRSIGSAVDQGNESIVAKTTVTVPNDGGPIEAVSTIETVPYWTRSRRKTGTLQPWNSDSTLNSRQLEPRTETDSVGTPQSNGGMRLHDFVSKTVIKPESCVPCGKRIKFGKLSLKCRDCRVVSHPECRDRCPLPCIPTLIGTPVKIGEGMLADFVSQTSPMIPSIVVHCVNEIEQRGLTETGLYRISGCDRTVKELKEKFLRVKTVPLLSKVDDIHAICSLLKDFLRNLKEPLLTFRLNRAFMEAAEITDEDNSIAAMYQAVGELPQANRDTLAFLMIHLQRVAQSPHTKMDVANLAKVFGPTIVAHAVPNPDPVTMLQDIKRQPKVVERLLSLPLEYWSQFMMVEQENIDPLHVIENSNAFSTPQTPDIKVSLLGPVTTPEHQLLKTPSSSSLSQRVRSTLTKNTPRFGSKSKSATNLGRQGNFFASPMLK
In the case of `COc1ccc(CCNS(=O)(=O)c2cn(C)c(=O)n(C)c2=O)cc1OC`, the inhibition is reported as -1.5% (inactive). In the case of `CCc1ccccc1NC(=O)NCc1ccccn1`, the inhibition is reported as 7.56% (inactive). With `Cc1ccc(C)c2c1cc(C)c1nnc(SCC(=O)Nc3nc4c(s3)CCCC4)n12` the inhibition was 6.82% (inactive). In the case of `CC(=O)N1/C(=C/c2ccc(N(C)C)cc2)C(=O)c2ccccc21`, the inhibition is reported as 10.6% (inactive). For `CC1=NN(c2cccc(F)c2)C(=O)/C1=C/c1ccc(N(C)C)cc1`, the inhibition was 4.18% (inactive). In the case of `CN(C)c1ccc(/C=C/c2nc3ccccc3c(=O)n2-c2ccc(C(=O)O)cc2)cc1`, the inhibition is reported as 21.8% (inactive). For `CCOC(=O)C1=NN(c2ccccc2)C(=O)/C1=C\c1ccc(N(C)C)cc1`, the inhibition was 14.6% (inactive). `CCOC(=O)CC1=NN(c2ccccc2)C(=O)/C1=C\c1ccc(N(C)C)cc1` was tested, and the inhibition was 12% (inactive). With `CN(C)c1ccc(/C=C2\CCCCC2=O)cc1` the inhibition was 22% (inactive). With `CN(C)c1ccc(/C=C2\CCCc3c2nc2ccccc2c3C(=O)O)cc1` the inhibition was 28.8% (inactive). In the case of `CN(C)c1ccc(/C=C2\SC(=O)N(CC(O)Cn3c4ccccc4c4ccccc43)C2=O)cc1` (centres undefined), the inhibition is reported as 9.97% (inactive). With `Cc1ccc(/C=C/C(=O)OCC(=O)NCCN2C(=O)CSC2=O)o1` the inhibition was 5.03% (inactive). For `Cc1nc(CNC(=O)C2CCC(=O)N(CCc3ccc(Cl)cc3)C2)sc1C` (centres undefined), the inhibition was 10.8% (inactive). In the case of `COc1cc(/C=N/Nc2nc(Nc3ccccc3)nc(N3CCOCC3)n2)ccc1OC(=O)c1ccco1`, the inhibition is reported as 8.66% (inactive). In the case of `CN(c1ccc(Cl)cc1)c1cc(=O)n(C)c2ccccc12`, the inhibition is reported as -1.02% (inactive). In the case of `CN(C)c1ccc(-c2n(C)c3ccccc3[n+]2C)cc1`, the inhibition is reported as 3.74% (inactive). In the case of `Cc1ccc(NC(=O)c2cccc(Oc3ccc([N+](=O)[O-])cc3)c2)c(C(=O)O)c1`, the inhibition is reported as 7.38% (inactive). For `O=C(Nc1ccc([N+](=O)[O-])cc1)c1cccc([N+](=O)[O-])c1`, the inhibition was 16.6% (inactive). With `Cc1cc(NC(=O)CN2C(=O)NC(C)(CC(C)C)C2=O)no1` (centres undefined) the inhibition was 3.59% (inactive). For `COc1ccc(C(=O)O)cc1NC(=S)NC(=O)/C=C/c1ccc(C(C)C)cc1`, the inhibition was 14.7% (inactive). With `CCOC(CN=c1nc(N(C)C)ss1)OCC` the inhibition was 30.1% (inactive). In the case of `COC(=O)c1cc(=O)n(Cc2cccs2)c(=NCc2cccs2)s1`, the inhibition is reported as 3.47% (inactive). With `Cc1cc(C2(O)C(=O)Nc3ccccc32)ccc1F` (centres undefined) the inhibition was -6.52% (inactive). In the case of `COc1cccc(-c2cc(C(F)(F)F)n3nc(C(=O)Nc4c(C)n(C)n(-c5ccccc5)c4=O)cc3n2)c1`, the inhibition is reported as 7.24% (inactive). In the case of `O=C(Nc1ccccc1Cl)c1ccc(C(=O)Nc2ccccc2Cl)cc1`, the inhibition is reported as 3.72% (inactive). For `O=C(Nc1ccccc1Cl)Nc1ccccc1Cl`, the inhibition was 10.3% (inactive). In the case of `Cc1n[nH]c(C)c1N1C(=O)c2cccc3cc(Br)cc(c23)C1=O`, the inhibition is reported as 15.9% (inactive). With `O=C(N/N=C/c1ccc(F)cc1)c1ccccc1` the inhibition was 5.65% (inactive). `O=C(N/N=C/c1ccccc1)c1ccc(-c2ccccc2)cc1` was tested, and the inhibition was 5.75% (inactive). `O=C(NCc1ccccc1)C1Cc2ccccc2CN1C(=O)c1ccco1` (centres undefined) was tested, and the inhibition was 6.98% (inactive). `COc1cc(/C=N/O)cc(Br)c1OCc1ccc(Cl)cc1` was tested, and the inhibition was 0.88% (inactive). `CCCCN(C(=O)Cn1nnc2ccccc21)C(C(=O)NCCOC)c1cccs1` (centres undefined) was tested, and the inhibition was 9.34% (inactive). `O=C(O)c1ccccc1Nc1ccc([N+](=O)[O-])c2nonc12` was tested, and the inhibition was 5.2% (inactive). `O=[N+]([O-])c1ccc(O)c2cccnc12` was tested, and the inhibition was 5.34% (inactive). For `CS(=O)(=O)c1ccc(C(=O)Nc2ccc(S(=O)(=O)N3CCCCC3)cc2)cc1`, the inhibition was 3.97% (inactive). In the case of `Nc1nc2ccc([N+](=O)[O-])cc2[nH]1`, the inhibition is reported as 0.04% (inactive). `O=c1[nH]c2cc([N+](=O)[O-])ccc2c2ccccc12` was tested, and the inhibition was 2.35% (inactive). In the case of `O=C1N(C2CCCC2)C[C@@H]2C[C@@H](c3cn[nH]c3-c3ccc(Cl)cc3)N3CCC[C@@]123`, the inhibition is reported as 7.84% (inactive). `COc1ccc(CN2C3CCC2CC(NC(=O)c2cc(OC)c(OC)c(OC)c2)C3)cc1` (centres undefined) was tested, and the inhibition was 9.16% (inactive). For `Cc1ccc(S(=O)(=O)N(C)CC(=O)Nc2ncccc2C)cc1`, the inhibition was -0.45% (inactive). In the case of `CCCNC(=S)N1CC2(C)CN(C(=O)C(=O)OC)CC(C)(C1)C2=O`, the inhibition is reported as 2.02% (inactive). In the case of `CC(=O)N(c1ccccc1)c1nnc(-c2cnc(C)cn2)s1`, the inhibition is reported as -6.48% (inactive). With `Cc1c(O)ccc2c3c(c(=O)oc12)CCC(C)C3` (centres undefined) the inhibition was 29.3% (inactive). With `CC(=O)Oc1ccc2c3c(c(=O)oc2c1C)CCCC3` the inhibition was 4.5% (inactive). In the case of `CCOC(=O)CSc1nc2c(sc(=S)n2-c2ccccc2OC)c(=O)n1-c1ccccc1OC`, the inhibition is reported as 3.56% (inactive). For `COc1cc(C(C)=O)ccc1OCC(O)CNCC(O)c1ccccc1` (centres undefined), the inhibition was 20.6% (inactive). In the case of `COc1ccc(CCN(C)CC(O)COc2ccc(C(C)=O)cc2OC)cc1OC` (centres undefined), the inhibition is reported as 16.6% (inactive). For `CC(=O)Nc1ccc(CN2CCCC(CCC(=O)NCc3ccccc3F)C2)cc1` (centres undefined), the inhibition was 3.48% (inactive). With `CCN1CCN(CCNC(=O)C2CCCN(Cc3nc(-c4cccc(Cl)c4)oc3C)C2)CC1` (centres undefined) the inhibition was 5.46% (inactive). `O=C(c1cccc(Cl)c1)N1CCN(Cc2ccc3c(c2)OCO3)CC1` was tested, and the inhibition was 7.04% (inactive). For `O=C(c1cccc(C(=O)N2CCN(Cc3ccccc3)CC2)c1)N1CCN(Cc2ccccc2)CC1`, the inhibition was 9.35% (inactive). For `O=C(c1cccs1)N1CCN(Cc2ccccc2)CC1`, the inhibition was 7.61% (inactive). For `O=C(c1cccs1)N1CCN(Cc2cccnc2)CC1`, the inhibition was 30.4% (inactive). With `CCSc1nnc(-c2cccc(S(=O)(=O)N(C)C)c2)n1-c1cc(OC)ccc1OC` the inhibition was 1.21% (inactive). For `Cc1ccc(OCCCC(=O)N(C)CC(=O)Nc2ccccc2Cl)cc1`, the inhibition was 2.87% (inactive). With `CC(C)[C@H](NC(=O)c1ccco1)C(=O)Nc1ccc(N2CCCCCC2)cc1` the inhibition was 9.75% (inactive). For `O=C(c1ccccc1)c1c[nH]c(C(=O)NCc2cccnc2)c1`, the inhibition was -1.95% (inactive). For `COc1ccc2c(c1)CCc1c(C(=O)N(C)c3ccccc3)noc1-2`, the inhibition was 7.96% (inactive). With `Cc1sccc1/C=N/NC(=O)c1ccco1` the inhibition was 3.82% (inactive). With `Cc1ccsc1/C=C(\C#N)C(=O)NCc1ccco1` the inhibition was 2.06% (inactive). With `Cc1c(O)ccc(/C(Cc2ccc3ccccc3n2)=N\N)c1O` the inhibition was 14.8% (inactive). `CC(=O)Oc1ccc(C(=O)Cc2ccc3ccccc3n2)c(O)c1C` was tested, and the inhibition was -0.13% (inactive). In the case of `O=C(NCC1CCCO1)c1cnn2c(C(F)F)cc(C3CC3)nc12` (centres undefined), the inhibition is reported as -0.05% (inactive). With `CCC(CO)Oc1cc(NCc2cccc(F)c2)c2ncn(C(C)C)c2c1` (centres undefined) the inhibition was 6.74% (inactive). `COc1cc(/C=C/C(=O)OCC(=O)N2CCCCCC2)ccc1OCC#N` was tested, and the inhibition was 3.21% (inactive). In the case of `Nc1ccccc1N1CCN(C(=O)c2ccccc2)CC1`, the inhibition is reported as 12.8% (inactive). `COc1ccc(OCc2cc(C(=O)NC(C)c3nc(C)cs3)no2)c(Cl)c1` (centres undefined) was tested, and the inhibition was 7.35% (inactive). With `Oc1c(Br)cc(C2N=C(c3ccccc3)NO2)cc1Br` (centres undefined) the inhibition was -1.87% (inactive). For `Brc1ccc(-c2ccccc2)cc1`, the inhibition was 1.25% (inactive). For `C/C(=N\NC(=O)CNC(=O)c1ccccc1F)c1ccco1`, the inhibition was 2.16% (inactive). In the case of `CN(CC(=O)Nc1cc(Cl)cc(Cl)c1)Cc1cccs1`, the inhibition is reported as 3.5% (inactive). In the case of `CC(=O)c1ccc(NC(=O)COC(=O)Cc2ccsc2)cc1`, the inhibition is reported as 8.16% (inactive). With `CCN(CC)c1ccc(NC(=O)COC(=O)c2cccs2)cc1` the inhibition was 21.8% (inactive). With `CCOc1ccc(NC(=O)COC(=O)Cc2ccsc2)cc1` the inhibition was 2.81% (inactive). `O=C(COC(=O)CNC(=O)c1cccs1)Nc1ccccc1C(F)(F)F` was tested, and the inhibition was 8.33% (inactive). For `Cc1ccc(NC(=O)COC(=O)CCC(=O)c2cccs2)cc1`, the inhibition was 6.66% (inactive). With `CCCOC(=O)c1ccc(NC(=O)CN(C)Cc2cccs2)cc1` the inhibition was 10.3% (inactive). In the case of `COc1ccc(NC(=O)COC(=O)CNC(=O)c2cccs2)cc1Cl`, the inhibition is reported as 2.23% (inactive). In the case of `CCCCC[C@H]1CN(Cc2ccccc2)C(=O)[C@@H]1CC(=O)NCc1ccccc1`, the inhibition is reported as 8.29% (inactive). In the case of `Cc1cccc(OCC(=O)Nc2nnc(S(=O)(=O)N3CCCCCC3)s2)c1`, the inhibition is reported as 9.88% (inactive). `Cc1[nH]c(C)c(S(=O)(=O)NCc2ccco2)c1C(=O)N1CCCCC1` was tested, and the inhibition was 16.2% (inactive). With `COc1ccccc1NC(=O)c1ccc[n+]([O-])c1` the inhibition was 4.42% (inactive). With `Cc1cc(F)ccc1S(=O)(=O)Nc1ncnc2sccc12` the inhibition was -6.18% (inactive). With `COc1ccc(CNC(=O)O[C@@H]2C[C@H]3C(=O)N(c4ccccc4)C(=O)[C@H]3[C@@]3(CN(S(=O)(=O)c4ccc(C)cc4)C[C@H]3C)[C@@H]2O)cc1OC` the inhibition was 13.3% (inactive). In the case of `Cc1cn([C@@H](CCCCNC(=O)OC(C)(C)C)C(=O)NCCCCCCCCCCC(=O)N2CCN(C(=O)OC(C)(C)C)CC2)nn1`, the inhibition is reported as 3.56% (inactive). `CCN(CC)c1ccc(NC(=O)COC(=O)CSc2ccc(Br)cc2C)cc1` was tested, and the inhibition was 7.43% (inactive). In the case of `Cc1ccccc1SCC(=O)OCC(=O)NCCNC(=O)COC(=O)CSc1ccccc1C`, the inhibition is reported as 2.21% (inactive). `O=C(Cn1ccc(C(F)(F)F)n1)N=Nc1c(O)[nH]c2ccccc12` was tested, and the inhibition was 4.76% (inactive). In the case of `CCc1ccc(S(=O)(=O)NCCc2cn3cccc(C)c3n2)s1`, the inhibition is reported as 4.85% (inactive). For `O=[N+]([O-])c1ccc(O)c(N=Cc2sc3ccccc3c2O)c1`, the inhibition was 27.9% (inactive). With `COc1ccc(N=Cc2sc3ccccc3c2Cl)cc1` the inhibition was 11% (inactive). `Cc1ccc(O)c(N=Cc2ccc(C)s2)c1` was tested, and the inhibition was -11.5% (inactive). For `Oc1c(C=Nc2ccc(Cl)cn2)sc2ccccc12`, the inhibition was 8.33% (inactive). With `CN(C)C(=O)CSc1nc(-c2ccccc2)c(-c2ccccc2)o1` the inhibition was 2.82% (inactive).
